Some of the results follow. Unmarked numbers belong to inactive results. The source made the active and inactive calls.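 Rule for the calls: active = activation above the screen-wide mean activation plus 3 SD (cut at about 8% in these data); inactive = the rest.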

A short description of the assay: activators of NFAT-driven beta-lactamase reporter, confirmation, counter-screen for GALR2 agonist project, CHO NFAT-bla cells, FRET readout (AID 865).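 Note: 0% = DMSO with PBS wells and 100% = thapsigargin positive control wells.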 The settings on record: at 5.6 µM, stronger effect = higher value. (Counterscreens check selectivity or assay interference.)
As for `CCOc1ccc(C(O)Cn2c(=N)n(CCN3CCCCC3)c3ccccc32)cc1` (configuration not stated), the activation is -2.38%.

With `CC/C(C)=N/Nc1nc2sc3c(c2c(=O)[nH]1)CC(C)(C)OC3`, the activation was -1.22%.

On to `C=CCN(CC=C)S(=O)(=O)c1ccc(C(=O)Nc2nc3c(s2)CCc2ccccc2-3)cc1`, for which the activation is 1.61%.

For `O=c1oc2cc(O)ccc2cc1-c1ccc(F)cc1`, the activation was 7.16%.

Take `Cc1csc(NC(=O)c2ccc(-c3ccc(Cl)cc3Cl)o2)n1`: the activation is 0.5%.

Consider `CCOc1ccc2nc(Nc3nc4ccc(NC(C)=O)cc4s3)sc2c1`, for which the activation is 59.5% (active).

Consider `COc1ccccc1N1N=C(c2cccs2)CC1c1ccccc1` (configuration not stated), for which the activation is 6.25%.

On to `OC(COc1cccc2ccccc12)CN1CCN(c2ccccn2)CC1` (configuration not stated), for which the activation is 0.34%.

As for `Cc1ccc(CCC(=O)Nc2ncc(Cc3cc(Cl)ccc3Cl)s2)o1`, the activation was 13.5% (active).

Take `O=[N+]([O-])c1ccccc1SNc1ccccn1`: the activation is -1.98%.

As for `O=C1COc2ccc(NC(=O)N3CCN(c4ccc(F)cc4)CC3)cc2N1`, the activation was -0.56%.

With `CC(=O)Oc1ccc(C(C)=O)c2c1OCCO2`, the activation was -1.79%.

Regarding `Fc1ccc(N2N=C(c3cccs3)CC2c2ccco2)c(F)c1` (configuration not stated), the activation is 0.42%.

As for `CC(=O)N(Cc1cccs1)C1CCOC(C)(C)C1` (configuration not stated), the activation is -3.67%.

As for `COc1ccc(Nc2oc(-c3ccccc3Cl)nc2C#N)cc1`, the activation is -0.84%.

For the compound `CCN(C(=O)CSc1ncn[nH]1)c1cccc2ccccc12`, the activation is -1.97%.

Regarding `COc1cc(SC#N)ccc1N=Cc1c(C)[nH]n(-c2ccc(C)cc2)c1=O`, the activation was 9.72% (active).

The record behind these values is PubChem BioAssay AID865 (The Scripps Research Institute Molecular Screening Center, 2007).
